{"source": "PubChem BioAssay (EPA / NIEHS)", "note": "The source made the active and inactive calls. How the source made its calls: active means hit-call score of the fitted dose curve at least 0.9, where 1 is the maximum; inactive means score below 0.9."}
{"assay": "CCTE_Shafer_MEA_acute_firing_rate_mean: CCTE's Neural Acute Assay for Mean Firing Rate, Shafer Lab (AID 2284009)", "experimental": "CCTE_Shafer_MEA_acute assay is conducted using Axion Biosystems 48 well microelectrode array (MEA) plates and Maestro recording system. Each well of the MEA plate contains a grid of 16 microelectrodes embedded in the culture surface. Electrically active cells, such as neurons, can be cultured over the electrodes, and electrical activity in these cells can be recorded extracellularly. The spontaneous firing of neurons is captured from each electrode on a microsecond timescale providing both temporally and spatially precise data. […] The CCTE_Shafer_MEA_acute assay uses primary cultures of rat cortical neurons. As these cultures mature over time, neural networks develop functional activity and form cohesive networks in which electrical activity can be highly coordinated. Baseline 40-minute recordings are made on days post-plating 13 or 15, followed by a secondary 40-minute recording after chemical exposure.CCTE_Shafer_MEA_acute_firing_rate_mean is a component of the CCTE_Shafer_MEA_acute assay. It measures the frequency number of spikes (action potential firings) as the total number of spikes divided by the length of the recording in a microelectrode array (MEA) using Axion Biosystems Maestro 768 channel amplifier with the AxIS adaptive spike detector. The firing rate is divided by the number of electrodes to report a well-mean value. The recordings before and after chemical treatment are used to calculate a percent change in the mean firing rate in each well.Data from the assay component CCTE_Shafer_MEA_acute_firing_rate_mean was analyzed into 1 assay endpoint. This assay endpoint, CCTE_Shafer_MEA_acute_firing_rate_mean, was analyzed in the negative analysis fitting direction relative to DMSO as the negative control and baseline of activity. Using a type of functional reporter, gain or loss-of-signal activity can be used to understand electrical activity.\nSpontaneous activity in the cortical cultures was recorded using an Axion Biosystems Maestro 768 channel amplifier and Axion Integrated Studios (AxIS) v1.8 (or later) software. The amplifier recorded from all channels simultaneously (gain = 1200 x; sampling rate = 12.5 kHz/channel): raw signals were filtered with a Butterworth band-pass filter (300-5000 Hz), which filters out slower local field potentials leaving only fast potentials, i.e., \"spikes\", arising from extracellular currents associated with action potentials (Pine 2006; Wheeler and Nam 2011). On-line spike detection of filtered signals was conducted with the AxIS adaptive spike detector, using a threshold of 8x the root mean squared (rms) noise on each channel. Any electrodes with rms noise levels greater than 5 uV were grounded (e.g., no data were recorded). Once grounded, an electrode was grounded for the duration of the experiment. All recordings were conducted at 37 C. Wells were deemed usable if on the day of the exposure >/= 10 electrodes were active (defined as >/= 5 spikes/min). On DIV 13 or 15, a minimum of three wells from one cortical culture preparation were treated with each compound (0.03-40 uM). Prior to recording baseline activity, each mwMEA plate was placed in the Maestro at 37 C and allowed to sit for 20 min while firing rates stabilized. Baseline activity (40 min) was recorded before the addition of each compound. An additional 40 min of spontaneous activity was recorded in the presence of each compound. Changes in network parameters relative to baseline were assessed following compound treatment."}
{"smiles": "CCCCCCCCOC(=O)c1cc(O)c(O)c(O)c1", "AC50": "4.46 µM (active)"}
{"smiles": "Cc1cc2c(cc1C(F)(F)F)N(C(=O)Nc1ccc(Oc3cccnc3C)nc1)CC2", "outcome": "inactive"}
{"smiles": "CCCCCCCCCCCCO", "outcome": "inactive"}
{"smiles": "CCCCOC(=O)c1ccc(O)cc1", "outcome": "inactive"}
{"smiles": "CO[C@H]1/C=C/O[C@@]2(C)Oc3c(C)c(O)c4c(O)c(c(/C=N/N5CCN(C)CC5)c(O)c4c3C2=O)NC(=O)/C(C)=C\\C=C\\[C@H](C)[C@H](O)[C@@H](C)[C@@H](O)[C@@H](C)[C@H](OC(C)=O)[C@@H]1C", "outcome": "inactive"}
{"smiles": "Clc1ccccc1C(c1ccccc1)(c1ccccc1)n1ccnc1", "AC50": "5.03 µM (active)"}
{"smiles": "CCN(CC)C(=O)c1cc(S(=O)(=O)Cc2ccccc2)c(N2CCC(c3ccccc3)CC2)cc1N(CC)CCN(C)C", "AC50": "3.04 µM (active)"}
{"smiles": "C[C@]12CC[C@@H]3c4ccc(O)cc4CC[C@H]3[C@@H]1CC[C@H]2O", "outcome": "inactive"}
{"smiles": "CC[C@@H]1C[C@H](N(Cc2cc(C(F)(F)F)cc(C(F)(F)F)c2)C(C)=O)c2cc(C(F)(F)F)ccc2N1C(=O)OC(C)C", "outcome": "inactive"}
{"smiles": "Cc1c2ccccc2c(C)c2c1ccc1ccccc12", "AC50": "20 µM (active)"}
{"smiles": "CC(O)CC(C)(C)O", "note": "(stereo unspecified)", "outcome": "inactive"}
{"smiles": "O=C1O[C@H]([C@@H](O)CO)C(O)=C1O", "outcome": "inactive"}
{"smiles": "CN1C(=O)CC[C@H]1c1cccnc1", "outcome": "inactive"}
{"smiles": "CC(=O)N1CCN(c2ccc(OC[C@H]3CO[C@](Cn4ccnc4)(c4ccc(Cl)cc4Cl)O3)cc2)CC1", "outcome": "inactive"}
{"smiles": "OC12N=C(c3ccccc3)SC1Cc1cc(Cl)ccc12", "note": "(stereo unspecified)", "AC50": "6.86 µM (active)"}
{"smiles": "CN(C)c1ccc(C(=C2C=CC(=[N+](C)C)C=C2)c2ccc(N(C)C)cc2)cc1", "AC50": "0.406 µM (active)"}
{"smiles": "CC1=CC(=O)/C(=C(/C)O)C(=O)O1", "outcome": "inactive"}
{"smiles": "CCN(Cc1cccc(S(=O)(=O)O)c1)c1ccc(C(=C2C=CC(=[N+](CC)Cc3cccc(S(=O)(=O)O)c3)C=C2)c2ccccc2S(=O)(=O)[O-])cc1", "outcome": "inactive"}
{"smiles": "O=c1[nH]sc2ccccc12", "AC50": "0.0286 µM (active)"}
{"smiles": "NCc1cccc(C2CCN(C(=O)c3ccc(C#Cc4ccccc4F)o3)CC2)c1", "AC50": "9.02 µM (active)"}
{"smiles": "Cc1cn([C@H]2C[C@H](N=[N+]=[N-])[C@@H](CO)O2)c(=O)[nH]c1=O", "outcome": "inactive"}
{"smiles": "c1ccc2n[nH]nc2c1", "outcome": "inactive"}
{"smiles": "O=C(O)c1ccccc1-n1cc(C(=O)O)c(=O)c2cc(Nc3c(F)cc(F)cc3Cl)c(Cl)cc21", "outcome": "inactive"}
{"smiles": "CN(C[C@@H](CC[N+]12CCC(C3CCCCC3)(CC1)CC2)c1ccc(Cl)c(Cl)c1)C(=O)c1cc(C(F)(F)F)cc(C(F)(F)F)c1", "AC50": "0.273 µM (active)"}
{"smiles": "CN(C)C(=O)C1(N2CCCCC2)CCN(CC[C@@]2(c3ccc(Cl)c(Cl)c3)CN(C(=O)c3ccccc3)CCO2)CC1", "AC50": "3.28 µM (active)"}
{"smiles": "COc1cccc([C@H](O)C2CCN(CCc3ccc(F)cc3)CC2)c1OC", "AC50": "2.87 µM (active)"}
{"smiles": "CC/C(=C(/CC)c1ccc(O)cc1)c1ccc(O)cc1", "AC50": "8.49 µM (active)"}
{"smiles": "NC(=O)c1nc(-c2cccc(-c3cc(F)ccc3OCC(F)(F)C(F)(F)F)c2)n[nH]1", "AC50": "0.649 µM (active)"}
{"smiles": "CC(C)(C)c1cc(/C=C2\\SC(N)=NC2=O)cc(C(C)(C)C)c1O", "AC50": "14.8 µM (active)"}
{"smiles": "COc1cc(C(=O)NC2CCN(C)CC2)ccc1Nc1ncc2c(n1)N(C1CCCC1)CC(F)(F)C(=O)N2C", "AC50": "7.05 µM (active)"}
{"smiles": "CC(C)(c1cc(Br)c(O)c(Br)c1)c1cc(Br)c(O)c(Br)c1", "outcome": "inactive"}
